Common to all, as to assay type: functional
Experiment [1] relates to Plasmodium falciparum. The experiment is described as follows: GSK_TCMDC: Inhibition of Plasmodium falciparum 3D7 in whole red blood cells, using parasite LDH activity as an index of growth. Test compounds present at 2uM.
For experiment [2], the system named is Plasmodium falciparum. Briefly: GSK_TCMDC: Inhibition of Plasmodium falciparum Dd2 in whole red blood cells, using parasite LDH activity as an index of growth. Test compounds present at 2uM.
The test system of another experiment is HepG2. The experiment is described as follows: GSK_TCMDC: Percent inhibition of human HepG2 cell line. Test compounds present at 10uM.

As usually defined, the Inhibition is the share of the control response that was lost under treatment. For `Cc1cc2ncn(-c3nccc(NCc4ccc(F)cc4)n3)c2cc1C.O=C(O)C(F)(F)F`, the Inhibition came to 98% with Plasmodium falciparum [1], 83% in the experiment on Plasmodium falciparum [2] and 10% in the experiment on HepG2.
As for `O=C(CCCCCNC(=O)c1ccc(O)c(-c2ccc(Cl)c(Cl)c2)c1)NCCc1ccc(Cl)c(Cl)c1`, the Inhibition in the experiment on Plasmodium falciparum [1] came out at 97%; with Plasmodium falciparum [2], 20%; in the experiment with HepG2, 57%.
In the case of `COc1ccc(C=NNc2nc(O)cc(-c3ccccc3)n2)cc1OC`, the Inhibition in the experiment on Plasmodium falciparum [1] turned out to be 92%; in the experiment on Plasmodium falciparum [2], 93%; in the experiment on HepG2, 22%.
For the molecule `CN1CCC(Oc2ccc(CN3CC[C@H](NC(=O)c4cc(F)cc(F)c4)C3)c3ccccc23)C1.O=C(O)C(F)(F)F` (stereo not given in full), the Inhibition with Plasmodium falciparum [1] is 98%; in the experiment on Plasmodium falciparum [2], 23%; with HepG2, 26%.
In the case of `CC(=O)c1ccc(NC(=O)C2c3ccccc3C(=O)N(CC(C)C)C2c2cccs2)cc1` (stereo not given), the Inhibition in the experiment on Plasmodium falciparum [1] is given as 99%; in the experiment on Plasmodium falciparum [2], 51%; in the experiment on HepG2 it was 13%.
On to `CC(C)N1CCN(c2ccc(OCCCCN3CCN(c4cccc(Cl)c4Cl)CC3)c(C(F)(F)F)c2)CC1.Cl`, for which the Inhibition in the experiment on Plasmodium falciparum [1] stood at 100%; in the experiment on Plasmodium falciparum [2], 28%; in the experiment on HepG2, 64%.
Turning to `NS(=O)(=O)Cc1cccc(-c2ccnc3ccc(-c4cccc(S(N)(=O)=O)c4)cc23)c1`, the Inhibition in the experiment on Plasmodium falciparum [1] is given as 98%; in the experiment with Plasmodium falciparum [2], 42%; in the experiment on HepG2 it was 39%.
With `O=C(Nc1cccc(CN2CCCN(CC3CCCCC3)CC2)c1)c1ccc(Cl)c(Cl)c1.O=C(O)C(F)(F)F`, the Inhibition came out at 91% with Plasmodium falciparum [1], 15% with Plasmodium falciparum [2] and 39% in the experiment on HepG2.
For `O=C(NCCCCN1CCC(c2nc3ccccc3s2)CC1)c1cc2ccccc2[nH]1`, the Inhibition is listed as 86% with Plasmodium falciparum [1], 64% in the experiment with Plasmodium falciparum [2] and 43% with HepG2.
The corresponding values for `CC(C)(C)OC(=O)N1CCC(C2CCN(C(=O)OC(C)(C)C)CC2)CC1` are 86%, 28% and 0%.

For the origin of these results see ChEMBL document CHEMBL1157539, “Thousands of chemical starting points for antimalarial lead identification” (Nature, 2010).
